Experimental data taken from PubChem BioAssay (NCATS).
Active and inactive are the calls of the source. Calls come from the whole dose curve; as a rule, active = well fitted activation curve with a large enough effect; inconclusive = small, poorly fitted or top-dose-only effect; inactive = flat fitted curve, though single readings scatter.

assay: Cellular Toxicity (caspase-3) HepG2 (AID 654); conditions: HepG2 caspase-3 activation, luminescence, 0% = DMSO only, 100% = tamoxifen; series mostly up to 92.2 µM;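 note: cells exposed to compound for 16 hours before reading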
Source text: NIH Chemical Genomics Center [NCGC]
NIH Molecular Libraries Screening Centers Network [MLSCN]
National Institutes of Environmental Health Sciences [NIEHS]
National Toxicology Program [NTP]
We have developed a 1536-well cell-based assay for quantitative high throughput screening (qHTS) against a number of cell lines to determine in vitro caspase 3/7 of small molecules. This particular assay uses the HepG2 cell line which is derived from human hepatocellular carcinoma.
NCGC Assay Protocol Summary:
The Caspase-Glo 3/7 assay (Promega) is a homogeneous method to measure caspase-3 and caspase-7 activities in cultured cells. The quantitation of caspase 3/7 activity is based on the cleavage of a peptide-aminoluciferin substrate. After caspase cleaves the substrate the free aminoluciferin is liberated and serves as the substrate of luciferase, which generates the light. The luminescent signal is proportional to amount of caspase 3/7 activity present.
Using the Caspase-Glo 3/7 assay, the amount of caspase 3/7 activity was measured in the HepG2 cell line with complete culture medium following compound treatment for 16 hours. The assay was performed in opaque white 1536-well plates. In the screen, tamoxifen and doxorubicin were used as positive controls. Library compounds were measured for their ability to cause the activation of caspase 3/7 in the cell line, as reflected by an increase in luminescence signal, in a concentration-dependent manner. Data were normalized to the controls for basal activity (DMSO only) and 100% stimulation (100 uM tamoxifen). AC50 values were determined from concentration-response data modeled with the standard Hill equation.
qHTS protocol for caspase 3/7 assay in HepG2 cells
[Step] [Parameter] [Value] [Description]
1. Reagent; 5 uL; 1500 HepG2 cells/well
2. Time; 5 hr; 37 °C incubation
4. Controls; 23 nL; Tamoxifen 0.23 uM to 100 uM & Doxorubicin 7.0 pM to 100 uM
5. Time; 16 hr; 37 °C incubation
6. Reagent; 5 uL; Caspase-Glo 3/7 reagent
7. Time; 20 min; Room Temperature
8. Detection; Luminescence; Viewlux plate reader
Keywords: caspase 3/7, apoptosis, HepG2 cell line, luminescence, NTPHTS, NTPHTS_NCGC, NIEHS, EPA, DSSTox, MLSMR, MLSCN, NIH Roadmap, qHTS, NCGC

| SMILES | outcome |
| --- | --- |
| OC[C@H]1O[C@@H]2O[C@H]3[C@H](O)[C@@H](O)[C@@H](O[C@H]4[C@H](O)[C@@H](O)[C@@H](O[C@H]5[C@H](O)[C@@H](O)[C@@H](O[C@H]6[C@H](O)[C@@H](O)[C@@H](O[C@H]7[C@H](O)[C@@H](O)[C@@H](O[C@H]8[C@H](O)[C@@H](O)[C@@H](O[C@H]1[C@H](O)[C@H]2O)O[C@@H]8CO)O[C@@H]7CO)O[C@@H]6CO)O[C@@H]5CO)O[C@@H]4CO)O[C@@H]3CO | inactive |
| CCOc1ccc(NC(C)=O)cc1 | inactive |
| O=C(O)c1ccc(S(=O)(=O)N(Cl)Cl)cc1 | inactive |
| C=C[C@H]1CN2CC[C@H]1C[C@@H]2[C@@H](O)c1ccnc2ccc(OC)cc12 | inactive |
| COc1cc([C@H]2Oc3cc([C@H]4Oc5cc(O)cc(O)c5C(=O)[C@@H]4O)ccc3O[C@@H]2CO)ccc1O | inactive |
| Oc1c(Cl)cc(Cl)c(Cl)c1Cc1c(O)c(Cl)cc(Cl)c1Cl | inactive |
| NCCNc1cccc2ccccc12 | inactive |
| CCCN(CCC)S(=O)(=O)c1ccc(C(=O)O)cc1 | inactive |
| COc1ccc(C(Cl)=C(c2ccc(OC)cc2)c2ccc(OC)cc2)cc1 | inactive |
| CCCCC(CC)COC(=O)c1ccc(N(C)C)cc1 (centres undefined) | inactive |
| NC(=O)c1ccccc1O | inactive |
| C/C=C/c1ccc(O)c(OC)c1 | inactive |
| CCOc1ccccc1C(N)=O | inactive |
| COc1ccc(C(=O)c2ccccc2)c(O)c1 | inactive |
